Test results: PubChem BioAssay
Activity calls are given as the source filed them. Unless noted, the rule behind the calls is not given here.

Experiments:
[1] = compounds binding Alexa647 anti-His antibody – biochemical, small-molecule microarray, 635 nm fluorescence, artefact control for SMM control protein annotation, primary screen (AID 1128); details: higher = more signal;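 note: score merges feature fluorescence with signal-to-noise for each printed compound spot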
[2] = test system: Human papillomavirus type 1a E7 protein (residues 1-88); assay: HPV1a E7 small-molecule binders, primary screen, biochemical, small-molecule microarray, residues 1-88, 635 nm (AID 1129); details: small-molecule microarray binding, fluorescence 635 nm; higher = more signal
[3] = target: Focal adhesion kinase 1 (Homo sapiens) (UniProt Q05397); assay: PTK2 protein binding on printed compound slides – biochemical, small-molecule microarray, 635/667 nm fluorescence, BSA, DTT, primary screen (AID 1130); details: 635 nm fluorescence, higher = more signal;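 note: composite of spot emission at 667 nm and signal to noise over triplicate slides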
[4] = test system: Fibrinogen (Alexa647-labelled); assay: Alexa647-fibrinogen binding to printed small molecules – biochemical, small-molecule microarray, 635/667 nm fluorescence, artefact control for SMM control-protein annotation, profiling panel (AID 1131); details: fibrinogen-A647 binding fluorescence, higher = more signal;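 note: z-score merges 667 nm fluorescence with per-spot signal-to-noise over triplicate slides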
[5] = target: Follistatin (Homo sapiens) (UniProt P19883); assay: FST protein binding to printed compounds – biochemical, small-molecule microarray, 635/667 nm fluorescence, primary screen (AID 1132); details: 635 nm fluorescence, higher = more signal
[6] = target: Fibroblast growth factor 2 (Homo sapiens) (UniProt P09038); assay: basic fibroblast growth factor binding to printed compounds – biochemical, small-molecule microarray, 635/667 nm fluorescence, primary screen (AID 1133); details: FGF2, fluorescence 635/667, higher = more signal
[7] = JC-1 mitochondrial potential readout, lung cancer cells – cell-based, A549, JC-1 fluorescence, basal, 24 h, 100 nL, profiling panel (AID 1138); details: higher = more signal;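 note: A549 lung adenocarcinoma cells under basal conditions with no added stimulus; test concentration not given here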
Lefty1 = Lefty1 protein binding to printed compounds – biochemical, small-molecule microarray, 635/667 nm fluorescence, primary screen (AID 1139); details: fluorescence 635/667, higher = more signal
[8] = test system: wheat germ agglutinin (Triticum aestivum), Alexa647-labelled; assay: Alexa647-WGA lectin binding to printed small molecules – biochemical, small-molecule microarray, 635/667 nm fluorescence, artefact control for SMM control-protein annotation, profiling panel (AID 1140); details: WGA-A647 binding, 635 nm fluorescence, higher = more signal;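 note: score merges 667 nm feature emission with signal to noise over triplicate slides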
[9] = target: Luciferin 4-monooxygenase (Photinus pyralis) (UniProt P08659); assay: inhibition of purified Photinus pyralis luciferase – biochemical, luminescence, purified enzyme, 2006 set, primary screen (AID 1141); details: purified firefly luciferase, SteadyGlo luminescence, 30 min; higher = more signal, called active from +8 up or from −8 down;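 note: cell-free assay with purified firefly luciferase at 100 ng per well in PBS; test concentration not given here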
[10] = test system: Wnt5a (protein binding on small-molecule microarray); assay: small molecules binding Wnt5a protein – biophysical, small-molecule microarray, 635/667 nm fluorescence, primary screen (AID 1142); details: 635 nm fluorescence, higher = more signal;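 note: fluorescence read at 667 nm with signal to noise per printed feature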
[11] = ATP-based viability of Huh7 replicon cells – cell-based, CellTiter-Glo luminescence, basal, 48 h, cytotoxicity control for HCV replication inhibitor project, primary screen (AID 1143); details: higher = more signal, called active from +8 up or from −8 down;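 note: Huh7 hepatoma cells carrying a hepatitis C replication reporter with no stimulus; test concentration not given here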
[12] = Pseudomonas biofilm growth suppression – PAO1 strain, BacTiter-Glo luminescence, LB-PBS, primary screen (AID 1144); details: P. aeruginosa PAO1 biofilm, 12 h, higher = more signal
[13] = basal CRE-LacZ reporter activity in PC12 – cell-based, unstimulated, primary screen (AID 1145); details: no forskolin, luminescence, 4.5 h, higher = more signal, called active from +8 up or from −8 down
[14] = forskolin-driven CRE-LacZ activity in PC12 – cell-based, CRE-LacZ reporter, forskolin-stimulated, primary screen (AID 1146); details: luminescence, 4.5 h, higher = more signal, called active from +8 up or from −8 down;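 note: PC12 cells with 6xCRE LacZ reporter stimulated by forskolin 10 µM; beta-galactosidase reporter signal reflecting CREB driven transcription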
[15] = target: Streptavidin (Streptomyces avidinii) (UniProt P22629); assay: compounds binding control protein streptavidin – biophysical, small-molecule microarray, 635/667 nm fluorescence, artefact control for SMM compound annotation, primary screen (AID 1147); details: higher = more signal;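 note: signal reflects streptavidin binding to arrayed compounds as a control protein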
[16] = probe aInhba binding on compound microarray – biochemical, small-molecule microarray, 635/667 nm fluorescence, primary screen (AID 1148); details: higher = more signal;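 note: score merges 667nm spot fluorescence with signal-to-noise for antibody binding to printed compounds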
Torsin-1A (Homo sapiens) [17] = target: Torsin-1A (Homo sapiens) (UniProt O14656); assay: TOR1A wild-type binding on microarray – cell lysate, small-molecule microarray, lysate, 635/667 nm, primary screen (AID 1149); details: COS7 hTOR1A-WT lysate, 635 nm fluorescence, higher = more signal
Torsin-1A (Homo sapiens) [18] = target: Torsin-1A (Homo sapiens) (UniProt O14656); assay: torsin A mutant lysate binding on microarrays – cell lysate, small-molecule microarray, COS7 lysate, 635/667 nm fluorescence, primary screen (AID 1150); details: COS7 hTOR1A mutant lysate, 635 nm fluorescence, higher = more signal;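 note: score pools 667 nm emission and signal to noise measuring lysate protein binding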
[19] = test system: Sonic hedgehog protein (Shh); assay: Sonic hedgehog microarray binding compounds – biochemical, small-molecule microarray, 635/667 nm fluorescence, primary screen (AID 1151); details: 635 nm fluorescence, higher = more signal;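 note: Shh protein binding to compounds spotted on small-molecule microarray slides; score combines spot fluorescence intensity with signal-to-noise across triplicate slides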

Streptavidin (Streptomyces avidinii), sequence (P22629 whole entry, looked up): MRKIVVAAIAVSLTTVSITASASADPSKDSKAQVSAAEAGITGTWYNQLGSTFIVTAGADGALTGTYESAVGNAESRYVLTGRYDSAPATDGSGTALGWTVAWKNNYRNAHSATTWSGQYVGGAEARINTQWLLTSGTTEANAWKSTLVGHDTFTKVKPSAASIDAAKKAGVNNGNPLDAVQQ
Focal adhesion kinase 1 (Homo sapiens), sequence (Q05397 whole entry, looked up): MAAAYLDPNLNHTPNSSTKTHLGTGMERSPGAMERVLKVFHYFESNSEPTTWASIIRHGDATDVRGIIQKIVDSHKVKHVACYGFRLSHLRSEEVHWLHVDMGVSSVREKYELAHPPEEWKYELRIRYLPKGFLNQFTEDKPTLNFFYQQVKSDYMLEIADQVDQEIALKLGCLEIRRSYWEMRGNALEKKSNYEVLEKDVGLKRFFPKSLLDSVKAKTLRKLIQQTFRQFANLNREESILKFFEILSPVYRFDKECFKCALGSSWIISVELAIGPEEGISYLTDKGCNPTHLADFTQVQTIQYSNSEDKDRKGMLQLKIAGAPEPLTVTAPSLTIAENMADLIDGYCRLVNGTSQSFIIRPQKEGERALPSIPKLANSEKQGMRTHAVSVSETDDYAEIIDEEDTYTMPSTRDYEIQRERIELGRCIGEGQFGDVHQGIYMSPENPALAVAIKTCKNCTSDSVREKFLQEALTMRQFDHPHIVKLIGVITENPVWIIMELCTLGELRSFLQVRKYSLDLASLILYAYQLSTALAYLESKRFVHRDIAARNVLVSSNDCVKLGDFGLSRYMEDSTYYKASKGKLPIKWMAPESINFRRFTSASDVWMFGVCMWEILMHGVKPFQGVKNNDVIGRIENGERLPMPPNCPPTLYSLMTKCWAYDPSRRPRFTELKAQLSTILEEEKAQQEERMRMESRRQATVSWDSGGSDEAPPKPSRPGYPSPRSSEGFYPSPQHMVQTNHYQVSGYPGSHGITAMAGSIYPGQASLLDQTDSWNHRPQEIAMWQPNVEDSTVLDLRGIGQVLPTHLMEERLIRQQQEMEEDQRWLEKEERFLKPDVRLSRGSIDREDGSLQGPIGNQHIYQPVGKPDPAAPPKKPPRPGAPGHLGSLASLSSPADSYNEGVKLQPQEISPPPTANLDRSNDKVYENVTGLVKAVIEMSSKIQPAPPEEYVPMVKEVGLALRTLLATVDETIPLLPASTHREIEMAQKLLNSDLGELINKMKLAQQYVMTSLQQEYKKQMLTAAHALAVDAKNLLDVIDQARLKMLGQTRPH
Luciferin 4-monooxygenase (Photinus pyralis), sequence (P08659 whole entry, looked up): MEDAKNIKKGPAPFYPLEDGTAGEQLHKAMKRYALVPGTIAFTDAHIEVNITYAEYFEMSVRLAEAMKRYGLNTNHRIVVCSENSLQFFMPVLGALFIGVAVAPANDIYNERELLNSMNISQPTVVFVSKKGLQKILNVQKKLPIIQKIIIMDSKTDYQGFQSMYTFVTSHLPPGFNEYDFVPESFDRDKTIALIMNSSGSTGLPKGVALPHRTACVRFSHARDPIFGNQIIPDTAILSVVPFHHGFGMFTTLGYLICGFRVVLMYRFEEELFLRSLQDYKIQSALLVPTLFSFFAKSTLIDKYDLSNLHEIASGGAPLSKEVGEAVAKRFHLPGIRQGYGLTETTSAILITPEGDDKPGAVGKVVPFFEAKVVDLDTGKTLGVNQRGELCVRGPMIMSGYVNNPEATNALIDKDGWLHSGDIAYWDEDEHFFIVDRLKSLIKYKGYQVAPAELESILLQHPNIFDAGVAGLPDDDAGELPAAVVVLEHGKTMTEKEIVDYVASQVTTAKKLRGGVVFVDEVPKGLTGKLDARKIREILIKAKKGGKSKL
Follistatin (Homo sapiens), sequence (P19883 whole entry, looked up): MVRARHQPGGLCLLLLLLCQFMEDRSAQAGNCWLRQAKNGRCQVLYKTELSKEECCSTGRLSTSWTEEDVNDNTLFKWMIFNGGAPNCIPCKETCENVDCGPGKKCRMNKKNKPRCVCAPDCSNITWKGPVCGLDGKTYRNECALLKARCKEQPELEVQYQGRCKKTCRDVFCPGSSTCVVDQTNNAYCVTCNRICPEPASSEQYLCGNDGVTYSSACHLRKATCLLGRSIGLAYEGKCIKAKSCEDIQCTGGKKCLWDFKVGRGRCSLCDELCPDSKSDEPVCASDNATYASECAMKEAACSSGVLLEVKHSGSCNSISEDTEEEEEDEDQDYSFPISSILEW
Fibroblast growth factor 2 (Homo sapiens), sequence (P09038 whole entry, looked up): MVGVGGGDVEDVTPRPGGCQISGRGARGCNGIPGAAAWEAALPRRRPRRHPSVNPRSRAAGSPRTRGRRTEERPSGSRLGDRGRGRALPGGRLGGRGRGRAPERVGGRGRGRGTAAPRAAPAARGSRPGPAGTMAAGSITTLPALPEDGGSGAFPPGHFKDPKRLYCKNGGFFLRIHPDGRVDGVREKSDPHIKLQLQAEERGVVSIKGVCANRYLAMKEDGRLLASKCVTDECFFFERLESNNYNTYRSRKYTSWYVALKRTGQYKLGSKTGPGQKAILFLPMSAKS
Torsin-1A (Homo sapiens), sequence (O14656 whole entry, looked up): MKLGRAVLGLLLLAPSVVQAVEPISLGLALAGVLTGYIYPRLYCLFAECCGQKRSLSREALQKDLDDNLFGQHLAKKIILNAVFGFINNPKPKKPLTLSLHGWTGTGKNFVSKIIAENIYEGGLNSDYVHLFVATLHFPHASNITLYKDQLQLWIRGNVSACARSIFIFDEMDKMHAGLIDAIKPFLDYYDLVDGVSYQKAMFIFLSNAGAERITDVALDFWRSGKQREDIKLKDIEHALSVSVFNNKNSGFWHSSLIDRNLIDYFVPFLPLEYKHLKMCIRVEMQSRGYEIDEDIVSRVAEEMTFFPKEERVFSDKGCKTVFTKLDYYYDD

SMILES	composite z-score [1]	composite z-score [2]	composite z-score [3]	composite z-score [4]	composite z-score [5]	composite z-score [6]	z-score [7]	composite z-score (Lefty1)	composite z-score [8]	z-score [9]	composite z-score [10]	z-score [11]	z-score [12]	z-score [13]	z-score [14]	composite z-score [15]	composite z-score [16]	composite z-score (Torsin-1A (Homo sapiens) [17])	composite z-score (Torsin-1A (Homo sapiens) [18])	composite z-score [19]
CCOC(=O)NN=C1C[C@@H](O)[C@@H](O)[C@@H]2[C@@H]3C(=O)N(C[C@@H]4CCCO4)C(=O)[C@@H]3CC[C@H]12	0.57	0.317	0.43	0.835	0.308	0.342	-0.311	0.293	0.0337	0.515 (inactive)	0.0534	0.587 (inactive)	-0.973 (inactive)	-0.926 (inactive)	-0.0875 (inactive)	-0.319	-0.004	0.715	0.577	0.225
COc1ccc(OC[C@@H]2CC3[C@@H](c4ccc(Br)cc4)[C@H](C)CC[C@H]3C(=O)O2)cc1 (stereo not given in full)	-1.08	-0.291	-0.0102	0.563	0.57	0.29	-0.296	0.74	0.282	0.294 (inactive)	-0.223	-0.513 (inactive)	-0.12 (inactive)	1.9 (inactive)	-0.462 (inactive)	0.0139	-0.202	0.327	0.832	0.391
O=C1C=C[C@@H](O)[C@@H]2[C@@H]3C(=O)N(c4cccc(Oc5ccccc5)c4)C(=O)[C@@H]3CC[C@@H]12	0.959	0.548	-0.183	-0.127	0.464	-0.196	-0.774	0.478	0.228	-0.57 (inactive)	-0.136	-3.63 (inactive)	-0.743 (inactive)	1.43 (inactive)	-0.358 (inactive)	0.061	-0.128	0.96	-0.118	0.64
CCOC(=O)CCN1C(=O)[C@H]2[C@H]3[C@H](O)[C@H](O)CC(=NOCC(C)C)[C@@H]3CC[C@H]2C1=O	-0.957	-0.263	-0.286	-0.586	0.91	1.14	-0.478	0.929	0.0456	0.826 (inactive)	0.0707	-1.76 (inactive)	-0.123 (inactive)	0.424 (inactive)	-0.209 (inactive)	-0.483	-0.0986	2.79	2.77	1.1
COC(OC)[C@@H](C)[C@H](OC)[C@@H](C)[C@H](OC)c1ccccc1	-0.504	0.104	-0.043	-0.353	0.144	0.142	2.15	0.253	-0.0965	-1.67 (inactive)	0.3	-0.609 (inactive)	-1.32 (inactive)	1.46 (inactive)	0.0401 (inactive)	-0.211	-0.321	0.237	-0.252	0.155
O=C1CCCC=C1C(O)COCc1ccccc1 (stereo not given)	0.195	-1.33	0.0944	0.772	0.124	0.236	-0.68	0.295	-0.0439	0.345 (inactive)	0.154	0.78 (inactive)	0.616 (inactive)	0.109 (inactive)	0.0658 (inactive)	1.42	-0.238	-0.465	-0.0394	0.124
O=C1[C@H]2[C@H]3[C@H](O)[C@H](O)CC(=NO[C@@H]4O[C@H](CO)[C@@H](O)[C@H](O)[C@H]4O)[C@@H]3CC[C@H]2C(=O)N1C[C@@H]1CCCO1	0.142	1.15	0.142	0.907	0.396	0.4	-1.08	0.649	0.326	0.954 (inactive)	0.185	-2.92 (inactive)	-0.131 (inactive)	0.885 (inactive)	0.0432 (inactive)	0.0066	-0.128	0.339	-0.0388	0.89
CC(=O)OC[C@H]1O[C@@H](ON=C(C)CCC(=O)OC[C@H]2O[C@H](C#Cc3ccccc3)C=C[C@@H]2Oc2ccc(C)cc2)[C@H](OC(C)=O)[C@@H](OC(C)=O)[C@@H]1OC(C)=O	0.48	0.843	0.108	0.705	0.753	1.26	1.08	0.648	0.307	-0.305 (inactive)	0.428	-1.1 (inactive)	-0.238 (inactive)	2.19 (inactive)	0.725 (inactive)	0.29	-0.082	0.513	0.461	1.19
CO[C@H]1COC(=O)[C@H](C)COC(=O)[C@@H](OCc2ccccc2)C=C[C@@H]1C	-0.49	-1.09	-0.317	-0.534	0.139	0.496	0.877	0.613	-0.49	-1.56 (inactive)	-0.19	-0.108 (inactive)	-0.462 (inactive)	-0.745 (inactive)	-0.786 (inactive)	-0.316	-0.273	0.489	0.214	0.307
COc1ccc(-c2cnnc(CCCn3ccnc3-c3ccccc3)n2)cc1	1.39	0.538	0.107	0.747	0.836	0.475	0.787	0.592	0.138	0.313 (inactive)	0.314	-4.68 (inactive)	-0.459 (inactive)	1.37 (inactive)	-0.631 (inactive)	0.22	-0.144	1.56	1.52	0.838
